Hits are enriched below; roughly 3.5% of the tested compounds scored in any of these assays.
FBW7 activator: activators of human E3 ligase FBW7; Q969H0; AlphaScreen FBW7–phospho-cyclin E peptide binding, activator screen; normalized activity (activation), % at 26.1 µM; 650,000 compounds, 0.13% hits; in the data active = normalized activity above about 1.9%;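 also: purified mutant Fbw7 with reduced substrate affinity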
MITF primary: blocks human microphthalmia-associated transcription factor; O75030; AlphaScreen MITF homodimerization, bead proximity signal; inhibition, % at 2.6 µM; 650,000 compounds, 0.91% hits; in the data active = inhibition above about 50%
Target sequence (O75030 whole entry, looked up): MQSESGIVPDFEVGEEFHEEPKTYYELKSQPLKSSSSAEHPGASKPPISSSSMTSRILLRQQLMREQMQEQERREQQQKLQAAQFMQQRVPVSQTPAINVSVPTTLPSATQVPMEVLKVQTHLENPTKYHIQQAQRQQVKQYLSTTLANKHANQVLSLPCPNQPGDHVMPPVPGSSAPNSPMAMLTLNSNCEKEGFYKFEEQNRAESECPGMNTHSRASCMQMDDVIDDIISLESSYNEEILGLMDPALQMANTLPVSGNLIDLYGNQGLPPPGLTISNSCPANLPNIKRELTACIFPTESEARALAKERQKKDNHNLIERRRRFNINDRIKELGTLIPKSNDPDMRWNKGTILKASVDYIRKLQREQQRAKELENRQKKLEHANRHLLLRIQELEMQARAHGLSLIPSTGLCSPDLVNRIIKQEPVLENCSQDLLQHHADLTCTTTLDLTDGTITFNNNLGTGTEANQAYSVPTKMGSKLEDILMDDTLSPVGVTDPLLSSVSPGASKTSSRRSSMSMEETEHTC
GPR151 activ: activates the human receptor GPR151; PathHunter beta-arrestin GPR151 cells, luminescence; activation, % at 11.2 µM; 650,000 compounds, 1% hits; Q8TDV0; in the data active = activation above about 4.9%
TEAD-YAP inh: TEAD-YAP interaction inhibition | HEK-TIYL cells, TEAD-Gal4/YAP UAS-luciferase luminescence | inhibition, % at 9.12 µM | 640,000 compounds, 1.4% hits; in the data active = inhibition above about 32%
A number is an active result; n = inactive; x = no result shown.

SMILES	FBW7 activator	MITF primary	GPR151 activ	TEAD-YAP inh
Cn1c(=O)c2ccccc2n2c(SCC(=O)c3ccc4c(c3)NC(=O)CO4)nnc12	n	n	n	n
C=CCn1c(=O)c2c(nc3n(-c4ccc(F)cc4)c(C)c(C)n23)n(C)c1=O	n	n	n	n
COc1ccc(C)cc1NC(=O)CCN1CCOCC1	n	n	n	n
CCOc1ccc(CN2CCC(N3CCN(Cc4ccccc4)CC3)CC2)cc1	n	n	n	n
Cc1ccc(N=Cc2sc3ccccc3c2O)cc1	n	n	n	80
Oc1c(C(Nc2nccs2)c2cccs2)ccc2cccnc12 (stereo not drawn)	n	n	n	n
COc1ccc(C(=O)NC(c2ccc(Cl)cc2)c2cc(Cl)c3cccnc3c2O)cc1 (stereo not drawn)	n	n	n	n
CNC(=O)CCCc1nnc2n(CCC(C)C)c(=O)c3sccc3n12	n	n	n	n
Cn1c(Nc2nc(Nc3ccc(N4CCOCC4)cc3)c3ncn(-c4ccsc4)c3n2)nc2ccccc21	n	n	n	35
COc1ccc(Nc2nc(C)c3ccccc3n2)cc1	n	n	n	n
Cc1nnnn1/C(=C\c1ccccc1)C(=O)N[C@H](c1nc2ccccc2[nH]1)C(C)C	n	n	n	49
CCOC(=O)N1CCN(S(=O)(=O)c2ccc(C(=O)Nc3nc(-c4cccc([N+](=O)[O-])c4)cs3)cc2)CC1	n	n	n	n
Nc1nc(Nc2ccc(N3CCOCC3)cc2)cc(Nc2cnccn2)n1	n	n	n	61.0
CCCOCCOC(=O)c1[nH]c2c(c1C)C(=O)CC(c1cccs1)C2 (stereo not drawn)	n	n	n	56.3
CC1=NN(c2ccc(C(=O)O)cc2)C(=O)/C1=C\c1ccc(O)cc1	n	n	n	n
CCOC(=O)C1CCN(c2cc(NCC(=O)O)c3c4c(onc24)-c2ccccc2C3=O)CC1	n	70	n	n
O=C(/C=C/c1cccc([N+](=O)[O-])c1)/C=C/c1ccco1	n	n	n	n
O=C(c1ccc2c(=O)n(C3CCCCC3)c(SCc3ccncc3)nc2c1)N1CCOCC1	n	n	n	n
COC(=O)c1c(C)oc2cc(C)c(NS(=O)(=O)c3ccc(Br)cc3)cc12	n	n	n	34
COC(=O)C(C)NC(=O)C(Cc1c[nH]c2ccccc12)NC(C)=O (stereo not drawn)	n	n	n	n
CC(=O)c1cccc(-c2cnc3c(NC(CO)C(C)C)nccn23)c1 (stereo not drawn)	n	n	n	n
COc1cc(Br)c(/C=C(\C#N)c2nc3ccccc3[nH]2)cc1OC	n	n	n	n
Cc1ccc2nc(-c3sc4nc(C)ccc4c3N)[nH]c2c1	n	n	n	72
COC(=O)c1ccc2c(c1)C1C=CCC1C(c1ccc(C(=O)O)cc1)N2 (stereo not drawn)	n	70	n	n
O=C(Nc1ccc(N2CCOCC2)cc1)c1cnc(-c2ccccc2)s1	n	n	n	n
SMILES	FBW7 activator	MITF primary	GPR151 activ	TEAD-YAP inh
Cc1ccc(CCC(=O)Nc2ccc(Cl)cc2Cl)o1	n	n	n	n
CC1=C(C(=O)Nc2ccc(Br)cn2)C(c2cccs2)C2=C(CC(C)(C)CC2=O)N1 (stereo not drawn)	n	n	n	35
Cc1ccc(NC(=O)c2ccc(Cl)cc2[N+](=O)[O-])nc1	n	n	n	41
COc1ccc(C(NC(=O)Cc2ccccc2)c2ccc3cccnc3c2O)cc1OC (stereo not drawn)	n	n	n	90.1
CC(C)c1ccccc1NC(=O)c1ccccc1Br	n	n	n	n
CC1CCCC(C)N1C(=O)CN(C)S(=O)(=O)c1ccc2c(c1)C(C)(C)C(=O)N2C (stereo not drawn)	n	n	n	n
N#Cc1sc(NC(=O)c2cccc(Br)c2)nc1Cl	n	n	n	64
O=C(O)c1cc(N2C(=O)C3CCCCC3C2=O)ccc1N1CCOCC1 (stereo not drawn)	n	n	n	n
NC1CCN(c2ccnc(NC(=O)Cc3ccc4c(c3)OCO4)c2)CC1	n	n	n	n
CNC(=O)c1ccccc1Nc1cc(Nc2ccc(N3CCOCC3)cc2C)ncc1C(F)(F)F	n	n	n	71
O=CN1CCN(C(=O)c2cc([N+](=O)[O-])ccc2Cl)CC1	n	n	n	n
CN(C)CCCSC(=N)N	n	n	n	x
CS(=O)(=O)N(CC(=O)Nc1ccc(Br)cc1)c1cccc([N+](=O)[O-])c1	n	n	n	n
C/C(=N/NC(=O)c1ccc(O)cc1)c1cccs1	n	n	n	n
COc1cc(Nc2ccnc(-c3ccc(C(N)=O)cc3)n2)cc(OC)c1OC	n	n	n	51
Cc1nnc(SCC(=O)N2CCCCC2)n(N)c1=O	n	n	n	n
Cc1ccc(C2Nc3ccc(C(=O)c4ccccc4)cc3NC3=C2C(=O)CCC3)cc1 (stereo not drawn)	n	n	n	41
Cc1ccc(/C=C2/C(=O)NN(c3ccc(I)cc3)C2=O)cc1	n	n	n	n
Cc1nc(/C=C/c2ccc(Cl)cc2)sc1C(=O)O	n	n	n	59.6
CCc1cc2c(=O)c(-c3ccc4c(c3)OCCCO4)coc2cc1OC(=O)c1ccco1	n	n	n	44.3
O=C1CCCC(O)=C1N=Nc1ccc(C(=O)O)cc1	n	66	n	n
COC(=O)c1c(NC(=O)CSc2nnc3cc(C)c4ccccc4n23)sc2c1CCCC2	n	n	n	n
O=C(Nc1ccc(Oc2cccnc2)cc1)C1CCN(Cc2cc(Cl)ccc2O)CC1	n	n	n	44.3
Cc1cc(C)cc(N(C(=O)c2ccc(S(=O)(=O)N(C)C)cc2)C2C=CS(=O)(=O)C2)c1 (stereo not drawn)	n	n	n	n
Cc1cc(C)c2nc3sc(C(=O)N4CCOCC4)c(N)c3cc2c1	n	n	n	36
SMILES	FBW7 activator	MITF primary	GPR151 activ	TEAD-YAP inh
Cc1ccn2c(-c3csc(Nc4cccc(O)c4)n3)c(C)nc2c1	n	n	n	49.1
CC(=O)c1ccc(Nc2nccc(-c3cccc(NS(C)(=O)=O)c3)n2)cc1	n	n	n	81.8
O=C(N/N=C/c1ccccc1F)c1cc(O)c(O)c(O)c1	n	55	n	n
COc1ccc(-c2nc(CSCC(=O)NCC(OC)OC)c(C)o2)cc1	n	n	n	n
CC(=O)Nc1ccc(C(=O)OCC(=O)Nc2cc(C)cc(C)c2)cc1	n	n	n	n
CCCC1=Nc2cc(C(=O)NCCOC)ccc2Sc2ccccc21	n	n	n	51
c1ccc(-c2cnn3c(NCCc4ccccn4)ccnc23)cc1	n	n	n	57.0
Fc1cnc(N/N=C/c2ccc(Cl)cc2Cl)nc1N1CCOCC1	n	n	n	n
COc1ccc(-n2[nH]c(C)c(N=O)c2=O)cc1	n	n	n	39
COc1ccc(CNc2ccc(C(=O)Nc3ccc(C)cc3C)cc2[N+](=O)[O-])cc1	n	n	n	56
Clc1ccc(-c2cnc3ccc(NCCc4cccnc4)nn23)cc1	n	n	n	52

Assay outcomes: PubChem, The Scripps Research Institute Molecular Screening Center
